# Most compounds without a hit are left out; they make up all but 1.4% or so of the library.
# E coli Lon inh: E. coli protease La inhibition | 0.42% of 360,000 active | purified E. coli Lon protease, fluorescence polarization | inhibition, % at 7.94 µM | P0A9M0; in the data active means inhibition above about 13%, passing the limit was not always enough;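 further: 0% = enzyme with probe and DMSO and 100% = no enzyme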
# EBV gp42 block: inhibitors of Epstein-Barr virus glycoprotein 42; Q1HVG2; Fluorescence polarization binding assay, mP read-out; inhibition, % (tested at 21.74 µM); 0.42% of 220,000 active; AID 1085; in the data active means inhibition above about 50%
# Target sequence (Q1HVG2 whole entry, looked up): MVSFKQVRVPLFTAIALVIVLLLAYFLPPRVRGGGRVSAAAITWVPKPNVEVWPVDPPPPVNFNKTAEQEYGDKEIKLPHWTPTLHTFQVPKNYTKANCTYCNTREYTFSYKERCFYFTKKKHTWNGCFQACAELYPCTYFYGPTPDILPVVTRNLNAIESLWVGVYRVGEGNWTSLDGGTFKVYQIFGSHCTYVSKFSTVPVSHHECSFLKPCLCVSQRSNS
# Bcl-xL primary: inhibitors of human Bcl-xL. GST-Bcl-xL / FITC-Bim BH3 peptide fluorescence polarization. AID 2129. inhibition, % at 10.9 µM. 0.7% of 320,000 active;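 active means inhibition above the mean of all tested compounds plus 3 SD, cutoff set per campaign, cut at about 30% in these data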;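 further: 0% = DMSO wells and 100% = unlabeled Bim-BH3 peptide competitor; inhibitors lower millipolarization by displacing the labeled peptide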
# Target sequence (Q07817 whole entry, looked up): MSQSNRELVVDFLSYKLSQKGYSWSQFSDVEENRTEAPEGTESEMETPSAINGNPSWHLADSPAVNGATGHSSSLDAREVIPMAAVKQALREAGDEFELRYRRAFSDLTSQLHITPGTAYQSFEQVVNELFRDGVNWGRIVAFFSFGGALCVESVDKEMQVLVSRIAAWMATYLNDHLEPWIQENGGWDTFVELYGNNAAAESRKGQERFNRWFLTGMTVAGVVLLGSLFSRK
# MEX-5 binding: C. elegans MEX-5 TCR-2 RNA binding activity; AID 1832; MEX-5/FITC-TCR2 RNA binding, fluorescence polarization; hits give low values; 0.38% of 300,000 active; activity score (negative = inhibition of binding), % at 10 µM;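 active means inhibition past about -25% in most replicates, and total fluorescence under double the plate's negative control median, limit read from the data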;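 further: 0% = DMSO and -100% = 5 µM competing unlabeled TCR2 RNA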
# MCL1-BIM inh: disrupts human MCL1 binding to BIM-BH3 peptide; Q07820; GST-MCL1 / FITC-Bim-BH3 fluorescence polarization; inhibition, % at 10.9 µM; 0.68% of 320,000 active; AID 2057;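 active means inhibition above the mean inhibition of all tested compounds plus 3 SD, set per campaign, cut at about 40% in these data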;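 further: 0% = DMSO wells and 100% = unlabeled Bim-BH3 peptide control; higher means more loss of mP so more displacement of Bim peptide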
# GLD-1 TGE inh: GLD-1-TGE RNA interaction inhibition (C. elegans). purified GLD-1 + fluorescein TGE RNA, fluorescence polarization. 0.44% of 320,000 active. Q17339. inhibition, % at 5.96 µM;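 active means percent inhibition above a per-plate cutoff, the plate mean of test compounds plus 3 SD, cut at about 30% in these data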;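 further: 0% = DMSO wells with GLD-1 and probe and 100% = wells lacking GLD-1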
# Numbers without * were called inactive; . = no result given.
SMILES,E coli Lon inh,EBV gp42 block,Bcl-xL primary,MEX-5 binding,MCL1-BIM inh,GLD-1 TGE inh
O=C(NCCc1ccc(F)cc1)c1cccc2c1C(=O)c1ccc(N3CCC(Cc4ccccc4)CC3)cc1S2(=O)=O,29*,.,.,.,.,145*
Cc1cccc(NC(=O)CN2C(=O)N/C(=C/c3ccc(C)o3)C2=O)c1,-7,-31,11,3,15,18
Cc1ccc2occ(CN3CCN(c4ccccc4)CC3)c(=O)c2c1,-6,-16,36*,-1,0,0
NC(=S)n1[nH]c(-c2ccc([N+](=O)[O-])cc2)c(N=Nc2ccc(Cl)cc2)c1=O,-1,92*,.,.,.,.
c1ccc(Cn2c[n+](Cc3ccccc3)c3ccccc32)cc1,-5,.,9,4,4,3
CN(C)C=Nc1nonc1-c1ccccc1,-6,-4,5,1,-5,0
COc1ccc2c(Cl)c(C(=O)N/N=C/c3ccc4c(c3)OCO4)sc2c1,1,-14,-6,-2,-2,-14
CC(=O)N1CCCc2ccc(NS(=O)(=O)c3ccccc3)cc21,4,.,1,-1,-1,5
Cc1cc(=O)oc(C)c1C(=O)Nc1ccc2nsnc2c1,-5,.,4,-3,10,-6
Cc1ccc(S(=O)(=O)N(C)Cc2ccc(C(=O)N/N=C3\CC(=O)CC(C)(C)C3)cc2)cc1,-1,-10,1,5,12,13
COc1ccc(NC(=O)Cn2ncc(Cl)c(Cl)c2=O)cc1S(=O)(=O)N1CCOCC1,-6,61*,8,1,27,2
O=C(Nc1ccccc1F)C(=Cc1sc(N2CCOCC2)nc1-c1ccccc1)C(=O)Nc1ccccc1F,-20,62*,10,-43*,-15,-24
NC(=O)CSc1ccc(S(=O)(=O)N2CCOCC2)cn1,13,.,38*,.,43*,20
O=C(c1ccc2c(c1)OCO2)[C@@H]1[C@@H]2C(=O)N(C3CCCCC3)C(=O)[C@@H]2C2c3ccccc3C=CN21 (stereo not given in full),3,-11,.,0,.,.
CN(C(=O)COC(=O)c1cc(S(=O)(=O)N2CCOCC2)ccc1F)C1CCS(=O)(=O)C1 (stereo not given),1,.,0,2,1,4
COc1ccc(N/C(=C(/C(Cl)=C(Cl)Cl)[N+](=O)[O-])n2nnc3ccccc32)cc1,.,15,39*,-42*,41*,18
Oc1ccc(Nc2nc(-c3ccc4ccccc4c3)cs2)cc1,5,-4,3,-1,4,6
COc1ccc(C2=Nn3c(nnc3-c3ccco3)SC2)cc1,-12,-2,13,-1,6,6
COc1ccccc1Nc1nc2ccc(C)cc2cc1C#N,1,57*,0,-3,-3,4
COc1ccc(Nc2ncnc3nc[nH]c23)cc1OC,-11,-8,-1,-33*,-1,1
CCOC(=O)c1sc2nc3c(SCCC#N)cc(C(=O)c4cc(F)ccc4O)cn3c(=O)c2c1C,-22,-61,-2,5,-15,-4
CN(C)Cc1csc(Nc2ccc(C(F)(F)F)cn2)n1,4,.,.,.,.,.
CCOc1ccccc1C(=O)Nc1ccc(-n2nncc2C(C)(C)C)cc1,-2,-5,0,1,1,-2
Cc1sc(/C=C2\C(=O)ON=C2c2ccccc2)cc1Br,.,7,-6,-31*,-15,-10
COc1ccc(O)c(CN2CC3CCC(CC3)C2)c1,-6,.,.,.,.,.
SMILES,E coli Lon inh,EBV gp42 block,Bcl-xL primary,MEX-5 binding,MCL1-BIM inh,GLD-1 TGE inh
CNCc1ccccc1Sc1cc(O)ccc1O,-3,-7,32*,.,42*,11
Cc1ccc2sc(C)cc(=O)c2c1,-12,.,.,.,.,.
COc1ccc(/C=C/c2nc(-c3ccccc3O)n[nH]2)cc1OC,3,20,7,.,11,9
O=[N+]([O-])c1ccc(CN2CCN(c3ccccc3)CC2)o1,-2,.,6,2,7,7
O=C(O)c1ccccc1C(=O)NCc1c(Cl)cccc1Sc1ccc(Cl)cc1,-1,.,6,1,2,-3
O=C(NC1=NCCS1)c1cccc(S(=O)(=O)N2CCOCC2)c1,4,.,-11,.,-7,1
COc1ccc(C(=O)N/C(=C\c2cn(S(=O)(=O)N(C)C)c3ccccc23)C(=O)N2CCOCC2)cc1,-1,.,4,4,7,8
CCN(CC)CCN1CCN(c2cnc(C)cn2)CC1,-17,.,.,.,.,.
Cc1ccc(S(=O)(=O)N(C)CCN(C)S(=O)(=O)c2ccc(C)cc2)cc1,0,.,.,.,.,.
CCOc1ccc(CCNC(=O)c2ccc(OCc3c(C)noc3C)cc2)cc1OCC,5,.,1,-2,-4,8
COCCOC(=O)C1=C(C)NC(=O)NC1c1c(Cl)nc2c(C)cccn2c1=O (stereo not given),.,9,32*,-3,35,8
Cc1ccc2[nH]c3c(c2c1)CN(C(=O)CN1CCCc2ccccc21)CC3,-18,10,33*,-1,29,-8
COc1cc(C2Nc3cccc4cccc(c34)N2)cc(OC)c1OC(C)=O,5,25,39*,-4,46*,10
COc1ccc(OC)c(S(=O)(=O)Nc2ccc(O)c(Sc3ncn[nH]3)c2)c1,0,-8,9,-34*,16,4
COc1ccccc1CN(Cc1cc2cc3c(cc2[nH]c1=O)OCCO3)Cc1nnnn1Cc1ccco1,3,-7,32*,4,31,14
CCCCC1=CC2=CC(=O)C(C)(OC(=O)CC)C(=O)C2=CN1CCN1CCOCC1 (stereo not given),.,12,31*,-10,37,21
CC1(OC(=O)C2CCCC2)C(=O)C=C2C=C3CCCCN3C=C2C1=O (stereo not given),22,-12,32*,-8,47*,18
O=C(NCc1ccc(F)cc1)c1cccc2c1C(=O)c1ccc(N3CCC(Cc4ccccc4)CC3)cc1S2(=O)=O,-25,.,.,.,.,168*
O=C(Nc1ccccc1)c1nn(-c2ccccc2)c(=O)cc1C(F)(F)F,-2,18,4,-30*,4,-1
CC1(OC(=O)c2cnc3ccccc3n2)C(=O)C=C2C=C(c3ccc(C#N)cc3)OC=C2C1=O (stereo not given),.,.,25,-8,24,47*
Cc1ccc(S(=O)(=O)N/N=C/c2cc(Br)c(C)o2)cc1,17*,-22,10,0,11,12
Cc1ccc(S(=O)(=O)c2c(N)n(Cc3ccco3)c3nc4ccccc4nc23)cc1,6,61*,30,3,13,44*
CSc1ccccc1CNC(=O)C1(C)CCCN1CC(C)C (stereo not given),0,.,.,.,.,.
CCN(CC)C(=O)N1CCN(C(=O)N2CCOCC2)CC1,-6,-17,5,-1,2,2

# Source: PubChem BioAssay
